# Records with an inconclusive call do not appear. A call without a number means that no potency is given here. Unmarked numbers belong to inactive results. Calls of active or inactive are those of the source. Calls follow the shape of the dose curve; as a rule, active = well fitted curve in the direction sought with a large enough effect; inconclusive = small, poorly fitted or top-dose-only effect, or another doubt; inactive = no such curve, though single readings can be large; an effect the other way counts as inactive or inconclusive.
# Experiments:
# [1] = OV-KATE Cancer Cell Toxicity qHTS against the NCATS CANVASS Library (AID 1347345)
# Summary of the method: (§1)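 1000 cells/well seeded and rested 4 h at 37 °C before pin transfer of compounds in an 11-pnt series. Exposure 72 h at 37 °C/5% CO2; viability by CellTiter-Glo luminescence after 15 min at room temperature.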
# [2] = U-118MG Cancer Cell Toxicity qHTS against the NCATS CANVASS Library (AID 1347351); also: potency is read from the fitted curve at half-maximal effect
# Summary of the method: as §1
# [3] = UWB1.289-WTBRCA1 Cancer Cell Toxicity qHTS against the NCATS CANVASS Library (AID 1347354)
# Summary of the method: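 Toxicity was measured as CellTiter-Glo luminescence after 72 h exposure to an 11-point compound series. Compound was added to 1000 cells/well 4 h after seeding.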
# [4] = HPAF-II 24hr Apoptosis Induction qHTS against the NCATS CANVASS Library (AID 1347356)
# Summary of the method: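 Caspase-Glo 3/7 luminescence, read after 15 min room-temperature development, measures apoptosis in HPAF-II cells treated 24 h at 37 degrees C with an 11-point concentration series; 500 cells/well; doxorubicin control.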
# [5] = SDT Cancer Cell Toxicity qHTS against the NCATS CANVASS Library (AID 1347365); also: nearly all actives have a fitted effect of over 60% in size; also: potency is read from the fitted curve at half-maximal effect
# Summary of the method: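 Cytotoxicity taken from CellTiterGlo ATP luminescence after 72 hr at 37C, 5% CO2. Canine glioma line SDT, 500 cells/well, treated at 11 concentrations; bortezomib dose series as control.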
# [6] = G06 Cancer Cell Toxicity qHTS against the NCATS CANVASS Library (AID 1347368); also: nearly all actives have a fitted effect of over 60% in size; also: potency is read from the fitted curve at half-maximal effect
# Summary of the method: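 Viability measured by CellTiterGlo ATP luminescence after 72 hr at 37C, 5% CO2. Canine G06 glioma cells plated at 500/well. Compounds tested as 11-point qHTS titrations.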
# [7] = MCF7 Cancer Cell Toxicity qHTS against the NCATS CANVASS Library (AID 1347369)
# Summary of the method: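 Cytotoxicity was measured as CellTiterGlo luminescence (ATP) after 72 h at 37 °C. The cells were MCF7 at 500 per well, with an 11-point compound concentration series.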
# [8] = qHTS for Hypoxia signaling pathway (HIF-1) antagonists against the NCATS CANVASS Library (AID 1347374); also: nearly all actives have a fitted effect of over 60% in size; also: potency is read from the fitted curve at half-maximal effect
# Summary of the method: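 Antagonism scored as loss of CoCl2-driven (60 uM stock added) HRE beta-lactamase signal, read by CCF4 FRET at 460/530 nm. Compounds were tested in an 11-point series on ME-180 reporter cells for 17 hrs at 37C, with parallel CellTiter-Glo cytotoxicity.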
# [9] = DH5-alpha competent E. coli microbial cell viability qHTS against the NCATS CANVASS Library (AID 1347377); conditions: outcome: dose series up to 46.1 µM unless noted
# Summary of the method: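 Bacterial viability as ATP-dependent luminescence (BacTiter-Glo), read after overnight 37 °C exposure of DH5-alpha competent E. coli to compounds in 11-point titration.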
# [10] = qHTS assay for small molecule disruptors of mitochondrial membrane potential screened against the NCATS CANVASS Library (AID 1347389); also: nearly all actives have a fitted effect of over 60% in size; also: potency is read from the fitted curve at half-maximal effect
# Summary of the method: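 Mitochondrial membrane potential in HepG2: 1 h compound treatment (11-point concentration series), 30 min m-MPI dye at 37C, then dual fluorescence of J-aggregates (ex 540/em 590) and monomers (ex 490/em 535); lower red/green ratio indicates depolarization.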
# [11] = qHTS for inhibitors of Wild type Zika virus screened against the NCATS CANVASS Library (AID 1347396);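 also: ATP luminescence of surviving cells so rescue from viral cell killing; series mostly up to about 46 µM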
# Summary of the method: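 Luminescent CellTiter Glo read-out of virus-induced cytotoxicity, 72 h post-infection, in Vero 766 cells. Compounds were tested at 11 concentrations; uninfected, vehicle-treated wells defined 100% inhibition.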
# [12] = UWB1.289 Cancer Cell Toxicity qHTS against the NCATS CANVASS Library (AID 1347347); also: nearly all actives have a fitted effect of over 60% in size; also: potency is read from the fitted curve at half-maximal effect
# Summary of the method: as §1
# [13] = Panc-1005 Cancer Cell Toxicity qHTS against the NCATS CANVASS Library (AID 1347349); also: nearly all actives have a fitted effect of over 60% in size; also: potency is read from the fitted curve at half-maximal effect
# Summary of the method: as §1
# [14] = SW1088 Cancer Cell Toxicity qHTS against the NCATS CANVASS Library (AID 1347350); also: nearly all actives have a fitted effect of over 75% in size; also: potency is read from the fitted curve at half-maximal effect
# Summary of the method: as §1
# [15] = A2780 Cisplatin Sensitive Ovarian Cancer Cell Toxicity qHTS against the NCATS CANVASS Library (AID 1347353); also: nearly all actives have a fitted effect of over 60% in size; also: potency is read from the fitted curve at half-maximal effect
# Summary of the method: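 Cisplatin-sensitive A2780 ovarian cells (750/well) received compound in 11 concentrations, and were incubated 72 h at 37 °C. ATP content was measured by ATPLite luminescence; bortezomib served as control.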
# [16] = qHTS for activators of Nrf2/ARE signaling pathway screened against the NCATS CANVASS Library (AID 1347391); also: nearly all actives have a fitted effect of over 60% in size; also: potency is read from the fitted curve at half-maximal effect
# Summary of the method: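 Eleven-point qHTS, 16 h treatment of HepG2 cells carrying an ARE-driven beta-lactamase reporter; CCF4 ratio read (405 nm excitation, 460 and 530 nm emission), with CellTiter-Glo ATP luminescence for viability.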
# [17] = qHTS for inhibitors of ER calcium dysfunction: SERCaMP assay screened against the NCATS CANVASS Library (AID 1347393); also: nearly all actives have a fitted effect of over 40% in size; also: potency is read from the fitted curve at half-maximal effect
# Summary of the method: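 qHTS in SH-SY5Y reporter cells: 16 h compound pretreatment, 4 h thapsigargin, then secreted Gaussia luciferase measured by luminescence.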
# [18] = Vero-766 cells viability qHTS against the NCATS CANVASS Library: Counterscreen for Zika virus inhibition assay (AID 1347394); also: nearly all actives have a fitted effect of over 60% in size; also: potency is read from the fitted curve at half-maximal effect
# Summary of the method: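 CellTiter Glo luminescence measured cytotoxicity after 72 h at 37C in uninfected Vero 766 cells, plated at 1000 cells/well. Compounds were applied in an 11-point series. Wells without cells defined 100% inhibition.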
# [19] = qHTS for Antimalaria activity screened against the NCATS CANVASS Library (AID 1347380); also: nearly all actives have a fitted effect of over 40% in size; also: potency is read from the fitted curve at half-maximal effect
# Summary of the method: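 SYBR Green fluorescence at 485/535 nm was read 18 hr after lysis. This followed a 72 hr incubation at 37C in 5% O2, 5% CO2 of Dd2-infected erythrocytes (0.3% parasitemia, 2.5% final hematocrit) with compounds titrated over 11 concentrations.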
# [20] = HPAF-II Cancer Cell Toxicity qHTS against the NCATS CANVASS Library (AID 1347346); also: potency is read from the fitted curve at half-maximal effect; nearly all actives have a fitted effect of over 55% in size
# Summary of the method: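 Cytotoxicity read-out was CellTiter-Glo luminescence after 72 h at 37 degrees C exposure of HPAF-II cells (1000/well) to compounds in an 11-point titration.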
SMILES,Potency [1],Potency [2],Potency [3],outcome [4],Potency [5],Potency [6],Potency [7],Potency [8],outcome [9],Potency [10],outcome [11],Potency [12],Potency [13],Potency [14],Potency [15],Potency [16],Potency [17],Potency [18],Potency [19],Potency [20]
CC(C)[C@]12CC[C@@]3(C)[C@H](C)CC[C@H](O)[C@@]3(CC1)c1cc3c(cc12)[nH]c1ccccc13,inactive,inactive,inactive,inactive,inactive,inactive,inactive,inactive,inactive,11.7 µM (active),inactive,,,,,,,,,
COC12OC1(C13OC1(OC)C(=O)c1cc4cc(C)oc(=O)c4c(O)c1C3O)C(O)c1c(cc3cc(C)oc(=O)c3c1O)C2=O (centres undefined),inactive,inactive,inactive,inactive,inactive,inactive,inactive,14.9 µM (active),inactive,inactive,,inactive,inactive,18.8 µM (active),inactive,inactive,inactive,23.4 µM (active),,
C/C=C(/C)c1c(Cl)c(O)c(C)c2c1Oc1c(Cl)c(O)c(Cl)c(C)c1C(=O)O2,inactive,inactive,inactive,inactive,,inactive,inactive,10.6 µM (active),,8.31 µM (active),,,inactive,18.8 µM (active),,inactive,inactive,7.41 µM (active),inactive,
COc1ccc2[nH]c3c(c2c1)CCN1C[C@H]2C[C@@H](OC(=O)c4cc(OC)c(OC)c(OC)c4)[C@H](OC)[C@@H](OC)[C@H]2C[C@H]31,inactive,,inactive,,0.526 µM (active),1.48 µM (active),,inactive,inactive,,inactive,,13.3 µM (active),,,inactive,6.09 µM (active),inactive,7.47 µM (active),13.3 µM (active)
CCC(=O)CCCCC[C@@H]1NC(=O)[C@H]2CCCCN2C(=O)[C@H](C(C)C)NC(=O)[C@H](Cc2cn(OC)c3ccccc23)NC1=O,,3.75 µM (active),,inactive,7.43 µM (active),4.69 µM (active),,inactive,,inactive,,7.47 µM (active),4.21 µM (active),13.3 µM (active),5.26 µM (active),inactive,inactive,5.88 µM (active),0.747 µM (active),2.98 µM (active)
CC(C)=CCC[C@]12c3cc4c(cc3CC[C@@]1(C)[C@H](C)CC[C@@H]2O)[nH]c1ccccc14,inactive,inactive,inactive,inactive,inactive,inactive,inactive,,inactive,20.9 µM (active),inactive,,,,,inactive,,,,
C=C[C@@]1(C)CC[C@@H]([C@H](C)C(=O)/C=C/C(C)(C)O)O1,inactive,inactive,inactive,inactive,,,inactive,,inactive,inactive,inactive,,,inactive,,13.2 µM (active),,inactive,inactive,
C/C=C(/C)c1cc(O)c(C)c2c1Oc1cc(O)cc(C)c1C(=O)O2,inactive,inactive,inactive,,inactive,inactive,,,inactive,10.5 µM (active),inactive,,inactive,,inactive,,,,inactive,
C[C@]12CC[C@]3(C1)[C@H](CC2=O)C[C@@H](OC(=O)c1ccccc1)[C@H]1[C@](C)(C(=O)O)CCC[C@@]13C,inactive,inactive,inactive,,,,inactive,,,inactive,,,,1.49 µM (active),16.6 µM (active),3.71 µM (active),inactive,6.6 µM (active),0.0133 µM (active),
O=c1cc(-c2ccc(O)c(O)c2)oc2cc(O[C@@H]3O[C@H](CO)[C@@H](O)[C@H](O)[C@H]3O)cc(O)c12,inactive,inactive,,inactive,,,,inactive,inactive,8.31 µM (active),inactive,1.18 µM (active),,,,inactive,38.4 µM (active),,0.236 µM (active),
C=CC(CCCCC)C1C(=O)NC(=O)C1C(=O)C1C2C(C)CC(C(=O)O)CC2CC1(O)C(=O)/C=C/C (centres undefined),inactive,inactive,inactive,inactive,inactive,inactive,inactive,8.38 µM (active),inactive,,inactive,inactive,inactive,,,2.09 µM (active),inactive,inactive,,
C/C1=C/[C@@H](C)[C@H](O)[C@@H](O)/C=C/CC/C=C/C(=O)O[C@@H]1[C@H](C)C(=O)CCCC1CC(=O)NC(=O)C1,inactive,inactive,inactive,inactive,20.9 µM (active),,,inactive,inactive,inactive,inactive,inactive,inactive,,inactive,,inactive,inactive,inactive,
C/C=C(/C)c1c(Cl)c(OC)c(C)c2c1Oc1c(Cl)c(O)c(Cl)c(C)c1C(=O)O2,inactive,inactive,,inactive,inactive,inactive,,10.6 µM (active),,2.63 µM (active),,,,13.3 µM (active),,inactive,inactive,3.71 µM (active),inactive,13.3 µM (active)

# Reference: PubChem BioAssay (NCATS)
